Reference: PubChem BioAssay (NCATS)
Results filed as inconclusive are left out. Active and inactive are the calls of the source. Unless noted, calls come from the whole dose curve; as a rule, active = well fitted curve in the direction sought with a large enough effect; inconclusive = small, poorly fitted or top-dose-only effect, or another doubt; inactive = no such curve, though single readings can be large; an effect the other way counts as inactive or inconclusive.

How the values were obtained:
[1] = biological target: Lysosomal acid glucosylceramidase (Homo sapiens) (UniProt P04062); assay: Glucocerebrosidase-p2 (AID 348; in the data active = potency below about 10 µM; note: potency is the fitted concentration of half-maximal effect); settings: purified GBA, blue fluorogenic substrate, 40 min
Chain of Lysosomal acid glucosylceramidase (Homo sapiens) (P04062 whole entry, looked up): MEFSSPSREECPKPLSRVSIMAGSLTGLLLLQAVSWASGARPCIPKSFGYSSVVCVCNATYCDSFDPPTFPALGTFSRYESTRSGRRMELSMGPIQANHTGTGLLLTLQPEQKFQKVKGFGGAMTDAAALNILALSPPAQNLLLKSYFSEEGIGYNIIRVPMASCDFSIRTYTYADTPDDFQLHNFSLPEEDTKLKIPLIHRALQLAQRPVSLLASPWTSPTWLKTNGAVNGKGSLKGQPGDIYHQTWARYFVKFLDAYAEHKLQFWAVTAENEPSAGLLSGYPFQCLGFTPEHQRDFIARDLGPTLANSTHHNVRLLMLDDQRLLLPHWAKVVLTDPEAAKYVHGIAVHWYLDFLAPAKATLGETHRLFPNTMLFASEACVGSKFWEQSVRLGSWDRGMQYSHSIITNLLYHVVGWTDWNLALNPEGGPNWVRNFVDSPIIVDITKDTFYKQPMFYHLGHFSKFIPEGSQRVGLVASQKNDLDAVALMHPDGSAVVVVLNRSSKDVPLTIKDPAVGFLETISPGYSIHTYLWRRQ
How it was run: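 Normal human glucocerebrosidase (0.2 nM) with blue fluorogenic substrate (80 uM final) in citrate/phosphate pH 5.9 with 10mM sodium taurocholate, 0.01% tween-20; 40 min RT, NaOH/glycine stop; fluorescence Ex 365/Em 440; AC50 from a titration from 0.6 nM upwards.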

[2] = AP1 Signaling Pathway (AID 357; active = well fitted curve in either direction with a large enough effect, not every such curve was filed as active; note: % is set by controls: 0 for no effect and ±100 for the full control effect); settings: ME-180 AP-1-bla reporter, EGF-induced, beta-lactamase ratio, 5 h; at 7.69 µM (top of the series) unless noted
How it was run: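 Modulation of EGF-driven AP-1 transcription was assessed with a beta-lactamase reporter in ME-180 cells. Compound and EC50 EGF were co-incubated 5 hours at 37 °C before 2.5-hour CCF4 loading at room temperature and dual-emission reading.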

[3] = biological target: Cytochrome P450 1A2 (Homo sapiens) (UniProt P05177); assay: p450-cyp1a2 (AID 410; calls by dose curve; note: potency is the fitted concentration of half-maximal effect); settings: recombinant CYP1A2, luciferin-ME demethylation, luminescence; series mostly up to 57 µM
Chain of Cytochrome P450 1A2 (Homo sapiens) (P05177 whole entry, looked up): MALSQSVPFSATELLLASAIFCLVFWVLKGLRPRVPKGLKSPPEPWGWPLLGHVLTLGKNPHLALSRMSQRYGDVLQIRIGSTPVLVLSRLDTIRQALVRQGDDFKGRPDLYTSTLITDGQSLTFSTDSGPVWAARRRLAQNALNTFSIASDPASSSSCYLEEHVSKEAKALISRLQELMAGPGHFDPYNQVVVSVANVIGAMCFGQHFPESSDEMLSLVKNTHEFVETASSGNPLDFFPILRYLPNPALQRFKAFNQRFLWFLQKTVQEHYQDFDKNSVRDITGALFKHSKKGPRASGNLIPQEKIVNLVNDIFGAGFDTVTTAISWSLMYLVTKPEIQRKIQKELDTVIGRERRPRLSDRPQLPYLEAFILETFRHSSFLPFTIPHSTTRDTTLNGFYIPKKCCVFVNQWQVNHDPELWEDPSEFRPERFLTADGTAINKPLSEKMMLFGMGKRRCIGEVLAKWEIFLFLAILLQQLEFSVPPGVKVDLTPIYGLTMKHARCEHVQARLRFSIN
How it was run: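 O-Demethylation of luciferin 6' methyl ether by human CYP1A2 is monitored as luciferase luminescence. Substrate sits at Km (100uM); enzyme is 20nM. Values are scaled to 57 uM furafylline as maximal inhibition.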

[4] = NFAT Signaling Pathway (AID 444; active = well fitted curve in either direction with a large enough effect, not every such curve was filed as active;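 note: carbachol stimulus at about its EC50 of 1 µM final; % is set by controls: 0 for no effect and ±100 for the full control effect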); settings: Jurkat NFAT-bla M1, carbachol, beta-lactamase ratio, 5 h; at 7.69 µM (top of the series) unless noted
How it was run: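 Jurkat cells carrying an NFAT-driven β-lactamase reporter and co-transfected muscarinic M1 receptor were treated with compound plus carbachol (1 uM final, an EC50 level) for 5 h at 37 °C. CCF4 loading followed for 1 h at RT; 460/530 nm ratio gave %activity.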

[5] = Stat Signaling Pathway (AID 446; active = well fitted curve in either direction with a large enough effect, not every such curve was filed as active;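 note: ME-180 cervical cancer cells given 40 pM IL-6 alongside compound; SIE-controlled beta-lactamase reporter measured as 460/530 nm FRET emission ratio; % is set by controls: 0 for no effect and ±100 for the full control effect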); settings: ME-180 SIE beta-lactamase reporter, IL-6 stimulated, 5 h; at 7.69 µM (top of the series) unless noted
How it was run: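 Compound effects on IL-6-induced STAT reporter activity were measured in ME-180 cells. After overnight culture, cells were co-treated with 40 pM IL-6 for 5 hrs before beta-lactamase substrate loading at room temperature.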

[6] = biological target: Glucocorticoid receptor (Homo sapiens) (UniProt P04150); assay: GR-EFC Redistribution (AID 451; calls by dose curve; note: potency is the fitted concentration of half-maximal effect); settings: CHO-K1 GR-EFC translocation, beta-gal luminescence, 2 h
Chain of Glucocorticoid receptor (Homo sapiens) (P04150 whole entry, looked up, the tested form may be a part): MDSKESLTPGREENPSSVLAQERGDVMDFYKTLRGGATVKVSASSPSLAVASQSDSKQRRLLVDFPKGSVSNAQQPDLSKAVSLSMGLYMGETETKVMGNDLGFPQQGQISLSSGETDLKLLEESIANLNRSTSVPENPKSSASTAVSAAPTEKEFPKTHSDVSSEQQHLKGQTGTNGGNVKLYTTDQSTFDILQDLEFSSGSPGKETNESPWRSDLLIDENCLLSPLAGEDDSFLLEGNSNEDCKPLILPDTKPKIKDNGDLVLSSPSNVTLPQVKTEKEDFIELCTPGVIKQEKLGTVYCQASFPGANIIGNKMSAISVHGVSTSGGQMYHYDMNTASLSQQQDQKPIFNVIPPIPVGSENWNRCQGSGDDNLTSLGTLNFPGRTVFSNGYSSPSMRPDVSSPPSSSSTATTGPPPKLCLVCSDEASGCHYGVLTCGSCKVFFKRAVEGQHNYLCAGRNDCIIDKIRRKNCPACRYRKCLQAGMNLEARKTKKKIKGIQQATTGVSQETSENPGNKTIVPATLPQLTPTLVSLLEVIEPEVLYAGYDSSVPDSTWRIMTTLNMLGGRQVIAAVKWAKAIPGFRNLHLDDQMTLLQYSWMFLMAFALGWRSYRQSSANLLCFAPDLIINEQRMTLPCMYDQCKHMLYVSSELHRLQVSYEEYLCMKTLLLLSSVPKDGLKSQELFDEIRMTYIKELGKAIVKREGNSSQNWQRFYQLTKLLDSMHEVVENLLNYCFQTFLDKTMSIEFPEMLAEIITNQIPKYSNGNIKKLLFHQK
How it was run: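 CHO-K1 cells stably expressing nuclear-localized β-gal enzyme acceptor and GR fused C-terminally to the enzyme donor fragment; ligand-driven nuclear translocation restores β-gal by complementation. Compounds titrated up to 46 uM final, 2 h at 37 °C; luminescence read.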

[7] = biological target: Mitogen-activated protein kinase 10 (Mus musculus) (UniProt Q61831); assay: JNK3 AlphaScreen Assay (AID 530; active = well fitted curve in either direction with a large enough effect, not every such curve was filed as active;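 note: kinase came from lysate of stimulated human HepG2 cells; signal reports phosphorylation of biotinylated GST-cJun 1-79 at Ser73 with 10 µM ATP; % is set by controls: 0 for no effect and ±100 for the full control effect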); settings: JNK3 lysate, c-Jun phosphorylation; series mostly up to 57.1 µM
How it was run: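 Phosphorylation of biotinylated GST-cJun(1-79) at Ser73 is measured by AlphaScreen proximity luminescence. Enzyme is JNK3 in HepG2 lysates activated with interleukin-1beta and tumor necrosis factor alpha; ATP is 10 uM final.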

[8] = biological target: Cytochrome P450 3A4 (Homo sapiens) (UniProt P08684); assay: qHTS Assay for Inhibitors and Substrates of Cytochrome P450 3A4 (AID 884); settings: recombinant CYP3A4, Luciferin-PPXE luminescence; series mostly up to 57.1 µM; note: potency is the fitted concentration of half-maximal effect; nearly all actives have a fitted effect of over 50% in size
Chain of Cytochrome P450 3A4 (Homo sapiens) (P08684 whole entry, looked up): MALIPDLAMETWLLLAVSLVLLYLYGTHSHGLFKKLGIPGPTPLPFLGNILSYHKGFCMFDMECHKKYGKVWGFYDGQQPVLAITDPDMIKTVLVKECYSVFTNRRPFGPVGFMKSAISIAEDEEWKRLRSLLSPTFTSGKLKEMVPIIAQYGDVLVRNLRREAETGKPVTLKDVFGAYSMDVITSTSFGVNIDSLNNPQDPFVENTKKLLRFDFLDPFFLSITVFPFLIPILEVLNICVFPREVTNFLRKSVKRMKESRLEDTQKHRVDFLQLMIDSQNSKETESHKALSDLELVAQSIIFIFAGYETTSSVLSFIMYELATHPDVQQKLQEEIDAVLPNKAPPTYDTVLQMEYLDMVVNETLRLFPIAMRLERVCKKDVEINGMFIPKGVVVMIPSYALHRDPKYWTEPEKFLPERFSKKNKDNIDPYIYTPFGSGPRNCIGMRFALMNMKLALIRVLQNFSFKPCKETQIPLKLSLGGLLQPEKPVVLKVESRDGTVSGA
How it was run: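 Luminescent readout of luciferin produced by CYP3A4 (20 nM) dealkylation of Luciferin-PPXE, 25 uM (its KM). NADPH-driven reaction ran 60 min at RT after 10 min compound preincubation; data scaled to 57 uM ketoconazole as 100% inhibition.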

[9] = biological target: Cytochrome P450 3A4 (Homo sapiens) (UniProt P08684); assay: qHTS Assay for Activators of Cytochrome P450 3A4 (AID 885); settings: recombinant CYP3A4, Luciferin-PPXE luminescence, 60 min; series mostly up to 57.1 µM; note: nearly all actives have a fitted effect of over 65% in size
How it was run: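 CYP3A4 activity: Luciferin-PPXE O-dealkylation, 25uM substrate, 200mM KPO4, RT throughout. Read-out is luciferase luminescence; higher values reflect activation.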

[10] = qHTS Assay for Identification of Small Molecule Agonists for Hypoxia Response Element Signaling Pathway (AID 914; active = well fitted activation curve with a large enough effect in the signal ratio, with a control signal flat, not every such curve was filed as active; the % refers to the signal ratio; note: % of control where 0% means no effect); settings: ME-180 (cervical carcinoma) HRE-bla reporter, beta-lactamase ratio, CoCl2, 17 h; activation: stronger effect = higher value
How it was run: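 Compounds in a titration series were added to ME-180 reporter cells alongside an EC50 level of CoCl2. After 17 hours, beta-lactamase activity was read as the 460nm/530nm emission ratio of CCF4, giving AC50 values.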

[11] = qHTS Assay for Lipid Storage Modulators (AID 1519; calls by dose curve); settings: Drosophila S3 cells, BODIPY lipid droplet/cell ratio, laser cytometry, cells loaded with oleic acid; for activity change, negative = inhibition: at 57.5 µM (top of the series)
How it was run: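 Cells seeded at 5,000 per well were treated with compounds over a concentration series and loaded with oleic acid (400 uM, as added). Lipid droplet fluorescence (488 nm excitation, 500-530 nm channel) was read by laser-scanning cytometry and normalized to 20 uM Triacsin C.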

[12] = biological target: Dual specificity protein kinase CLK4 (Homo sapiens) (UniProt Q9HAZ1); assay: qHTS Assay for Inhibitors of CDC-like Kinase 4 (Kinase-Glo Assay) (AID 1770); settings: recombinant Clk4, Kinase-Glo ATP depletion luminescence; series mostly up to 66.7 µM; note: % is set by controls: 0 for no effect and ±100 for the full control effect; nearly all actives have a fitted effect of over 65% in size
Chain of Dual specificity protein kinase CLK4 (Homo sapiens) (Q9HAZ1 whole entry, looked up): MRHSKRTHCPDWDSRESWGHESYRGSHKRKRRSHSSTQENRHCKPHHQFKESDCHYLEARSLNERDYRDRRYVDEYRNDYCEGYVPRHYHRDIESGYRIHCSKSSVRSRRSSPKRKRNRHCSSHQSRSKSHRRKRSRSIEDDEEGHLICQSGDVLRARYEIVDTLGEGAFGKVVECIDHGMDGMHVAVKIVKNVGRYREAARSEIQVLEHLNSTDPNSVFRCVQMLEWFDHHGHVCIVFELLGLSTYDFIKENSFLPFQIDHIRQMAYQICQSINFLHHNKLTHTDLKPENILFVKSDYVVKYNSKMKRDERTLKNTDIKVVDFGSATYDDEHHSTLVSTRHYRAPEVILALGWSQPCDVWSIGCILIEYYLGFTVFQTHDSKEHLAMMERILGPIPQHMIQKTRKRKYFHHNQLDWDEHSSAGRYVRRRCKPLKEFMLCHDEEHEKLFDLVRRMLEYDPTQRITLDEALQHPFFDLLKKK
How it was run: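 Recombinant human Clk4 (25 nM) phosphorylated RS repeat peptide (100 uM) with 1 uM ATP in Tris pH 7.5/MgCl2/EGTA/DTT/Triton buffer for 4.5 h at room temperature. Residual ATP was quantified by Kinase-Glo luciferase luminescence.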

[13] = biological target: Dual specificity protein kinase CLK4 (Homo sapiens) (UniProt Q9HAZ1); assay: qHTS Assay for Inhibitors of CDC-like Kinase 4 (ADP-Glo Assay) (AID 1771); settings: recombinant CLK4, ADP-Glo luminescence; series mostly up to 80 µM; note: % is set by controls: 0 for no effect and ±100 for the full control effect; nearly all actives have a fitted effect of over 70% in size
How it was run: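 Compounds are pin-transferred onto substrate mix (100 uM RS peptide, 1 uM ATP), then 25 nM Clk4 is added. After 1 hr at room temperature, ADP-Glo reagent runs 45 min, detection reagent 30 min, then luminescence is read.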

[14] = biological target: Dual specificity protein kinase CLK4 (Homo sapiens) (UniProt Q9HAZ1); assay: qHTS Assay for Inhibitors of CDC-like Kinase 4 (ADP-FP Assay) (AID 1795); settings: Transcreener ADP fluorescence polarization; series mostly up to 50 µM; note: % is set by controls: 0 for no effect and ±100 for the full control effect; nearly all actives have a fitted effect of over 60% in size
How it was run: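 Recombinant human Clk4 (6.25 nM) phosphorylated RS repeat peptide (100 uM) with 1 uM ATP in Tris pH 7.5/MgCl2/EGTA/DTT/Triton buffer for one hour. ADP was quantified by Transcreener competitive fluorescence polarization against an ADP calibration curve.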

[15] = biological target: Ubiquitin carboxyl-terminal hydrolase 1 (Homo sapiens) (UniProt O94782); assay: Inhibitors of USP1/UAF1: Pilot qHTS (AID 504865); settings: purified USP1/UAF1, Ub-rhodamine cleavage fluorescence; series mostly up to 54.9 µM;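 note: rhodamine fluorescence freed from ubiquitin-rhodamine substrate followed over time; top concentration of the series differs between compounds; % is set by controls: 0 for no effect and ±100 for the full control effect; nearly all actives have a fitted effect of over 35% in size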
Chain of Ubiquitin carboxyl-terminal hydrolase 1 (Homo sapiens) (O94782 whole entry, looked up): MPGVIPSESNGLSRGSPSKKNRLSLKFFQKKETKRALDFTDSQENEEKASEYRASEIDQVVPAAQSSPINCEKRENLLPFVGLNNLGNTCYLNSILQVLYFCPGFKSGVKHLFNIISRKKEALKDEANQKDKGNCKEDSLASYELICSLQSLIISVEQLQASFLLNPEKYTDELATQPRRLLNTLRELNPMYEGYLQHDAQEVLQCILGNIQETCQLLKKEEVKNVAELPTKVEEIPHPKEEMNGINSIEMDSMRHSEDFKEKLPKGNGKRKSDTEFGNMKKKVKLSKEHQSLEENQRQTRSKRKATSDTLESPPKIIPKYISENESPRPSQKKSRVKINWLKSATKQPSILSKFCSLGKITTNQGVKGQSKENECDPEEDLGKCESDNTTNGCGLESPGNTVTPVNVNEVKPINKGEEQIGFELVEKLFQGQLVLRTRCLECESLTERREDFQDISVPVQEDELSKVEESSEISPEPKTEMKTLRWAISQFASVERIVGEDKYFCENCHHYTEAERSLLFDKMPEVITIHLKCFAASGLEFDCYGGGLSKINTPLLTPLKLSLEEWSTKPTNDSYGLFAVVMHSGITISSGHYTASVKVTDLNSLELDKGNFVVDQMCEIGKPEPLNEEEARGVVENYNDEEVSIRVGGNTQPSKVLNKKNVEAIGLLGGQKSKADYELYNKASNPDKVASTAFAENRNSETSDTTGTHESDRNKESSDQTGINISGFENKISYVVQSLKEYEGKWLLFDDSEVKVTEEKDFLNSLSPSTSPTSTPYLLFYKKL
How it was run: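 USP1/UAF1 complex (1nM) preincubated with compound 15 min at room temperature, then Ub-Rho substrate (150nM final) added. Fluorescence read kinetically at 480/540 nm, 6 reads every 60 seconds. Buffer: 50mM HEPES pH 7.8, 0.5mM EDTA, 0.1 mg/ml BSA, 1mM TCEP, 0.01% Tween-20.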

[16] = Primary qHTS for small molecule stabilizers of the endoplasmic reticulum resident proteome: Secreted ER Calcium Modulated Protein (SERCaMP) assay (AID 1508630); settings: SH-SY5Y GLuc-SERCaMP (Gaussia luciferase released on ER calcium loss) secretion, thapsigargin, luminescence; series mostly up to 38.4 µM; note: % is set by controls: 0 for no effect and ±100 for the full control effect
How it was run: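 The SH-SY5Y reporter protocol was run at 3 concentrations up to 38.3 uM (primary) or 11 concentrations (follow-up): 16 h compound, 100 nM thapsigargin for 4 h, then extracellular luciferase luminescence.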

[17] = biological target: Glucocorticoid receptor (Homo sapiens) (UniProt P04150); assay: GR-GFP Redistribution (AID 450;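 active = compounds whose dose series gives a full or clear partial fitted curve of increased nuclear translocation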; note: potency is the fitted concentration of half-maximal effect); settings: U2OS GR-GFP nuclear translocation, laser cytometry, 2 h
[18] = biological target: 3',5'-cyclic-AMP phosphodiesterase 4B (Homo sapiens) (UniProt Q07343); assay: qHTS Assay for Inhibitors of PDE-IV (AID 607; active = well fitted activation curve with a large enough effect in the main read-out, with a control signal flat, not every such curve was filed as active; note: % of control where 0% means no effect); settings: HEK293 ACTOne CNG channel cells, membrane potential fluorescence; series mostly up to 22.9 µM
Chain of 3',5'-cyclic-AMP phosphodiesterase 4B (Homo sapiens) (Q07343 whole entry, looked up): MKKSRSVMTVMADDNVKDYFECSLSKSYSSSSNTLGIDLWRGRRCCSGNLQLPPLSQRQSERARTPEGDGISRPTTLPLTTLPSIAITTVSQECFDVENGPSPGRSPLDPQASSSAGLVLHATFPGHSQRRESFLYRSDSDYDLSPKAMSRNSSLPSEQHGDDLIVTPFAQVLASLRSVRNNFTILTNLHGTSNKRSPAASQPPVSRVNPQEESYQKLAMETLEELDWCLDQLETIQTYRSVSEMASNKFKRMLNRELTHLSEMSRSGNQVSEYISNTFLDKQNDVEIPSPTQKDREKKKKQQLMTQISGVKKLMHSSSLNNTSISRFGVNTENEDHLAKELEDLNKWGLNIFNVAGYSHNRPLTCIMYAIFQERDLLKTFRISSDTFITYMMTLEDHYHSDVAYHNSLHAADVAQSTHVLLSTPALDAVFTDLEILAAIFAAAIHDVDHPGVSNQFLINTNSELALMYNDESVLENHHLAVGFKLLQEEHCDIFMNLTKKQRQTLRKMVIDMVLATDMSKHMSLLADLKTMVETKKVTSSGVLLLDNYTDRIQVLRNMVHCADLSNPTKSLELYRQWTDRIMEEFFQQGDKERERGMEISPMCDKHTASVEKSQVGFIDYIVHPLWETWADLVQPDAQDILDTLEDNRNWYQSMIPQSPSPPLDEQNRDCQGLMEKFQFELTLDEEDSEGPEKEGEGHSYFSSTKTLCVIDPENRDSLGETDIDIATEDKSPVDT
How it was run: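 ACTOne HEK293 cells carry a modified cAMP-gated CNG channel and express endogenous PDE4; plated 1000 cells/well, compounds up to 22.9 uM final. Membrane-potential dye fluorescence (ex 535/em 590) was read; parental cells received 10 uM forskolin + 100 uM RO 20-1724.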

[19] = measured here: cell count channel max response
[20] = measured here: lipid channel max response

| SMILES | Potency [1] | activity change, negative = inhibition [2] | Potency [3] | activity change, negative = inhibition [4] | activity, negative = inhibition [5] | Potency [6] | outcome [7] | Potency [8] | Potency [9] | activation [10] | activity change, negative = inhibition [11] | max response [11, 19] [%] | max response [11, 20] [%] | Potency [12] | Potency [13] | Potency [14] | Potency [15] | Potency [16] | Potency [17] | Potency [18] |
| --- | --- | --- | --- | --- | --- | --- | --- | --- | --- | --- | --- | --- | --- | --- | --- | --- | --- | --- | --- | --- |
| COc1ccccc1CCn1c(=O)c(-c2cccc(F)c2)nc2cncnc21 | > 11.4 µM (inactive) | -14.2% (inactive) | 1.58 µM (active) | -17.1% (inactive) | 3.83% (inactive) | > 46 µM (inactive) | inactive | 3.16 µM (active) | inactive | -1.08% (inactive) | 6.88% (inactive) | 18.2 | 19.8 | inactive | inactive | inactive | inactive | inactive |  |  |
| c1cncc(-c2cncnc2NC2CCNCC2)c1 | > 11.4 µM (inactive) | 11.1% (inactive) | 12.6 µM (active) |  | 5.17% (inactive) | > 46 µM (inactive) | inactive |  |  |  | 6.71% (inactive) | 15.6 | 20 | inactive | inactive | inactive | inactive | inactive | > 46 µM (inactive) | inactive |
| CN1CCN(c2ncc3ncc(=O)n(C[C@H]4CCCO4)c3n2)CC1 | > 11.4 µM (inactive) | -9.63% (inactive) | 10 µM (active) |  | -20.2% (inactive) | > 46 µM (inactive) | inactive |  |  |  | 6.86% (inactive) | 7.9 | 13.9 | inactive | inactive | inactive | inactive | inactive | > 9.22 µM (inactive) | inactive |
